For 31 compounds, growth results are on record in PubChem BioAssay (NCI).

Each structure is given as a SMILES string. About 83,000 compounds went through this panel and 20% of them were active in at least one assay; those are over-represented in the sample as a whole.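 Cell lines were cultured in 96-well plates, exposed to a single compound concentration, and assessed for percent growth 48 hours later.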 Values without a mark were called inactive. The source made the active and inactive calls. Rule for the calls: active = growth percent below 10; inactive = the rest.

The experiment deals with OVCAR-3 ovarian. As to the kind of experiment: NCI-60 one-dose screen, 48 h (100 = growth as untreated, 0 = no growth, -100 = all killed). Particulars: 10 µM unless noted.
Take `N=C(N)c1ccc(-c2ccc(-c3ccc(Cl)cc3)o2)nc1`: the growth is -98.3% (active).

`NC(=O)c1c(NC(=O)c2ccc(OCC3CCCO3)cc2)sc2c1CCCC2` (stereo unspecified): the growth was 108%.

Take `Cc1cc(-c2ccccc2)c(C)n1Cc1ccc(Cl)cc1`: the growth was 27.3%.

Consider `Clc1cccc(Cl)c1Cn1c(-c2cncs2)nc2ccccc21`, for which the growth is 90.5%.

`Cc1ccc(Cn2c(-c3nonc3N)nc3ccccc32)cc1`: the growth was 71.8%.

As for `CC/C(=C(\c1ccc(O)cc1)c1ccc(OCCN(C)CCN(C)C(=O)CCC(=O)c2c(C)[nH]c(/C=C3\N=C(c4ccc[nH]4)C=C3OC)c2C)cc1)c1ccccc1`, the growth was 89.1%.

Consider `NC(N)=NC(N)=Nc1ccccc1-c1ccccc1`, for which the growth is 117%.

Consider `COc1cc(/C=C/C(=O)c2ccc(NC(=O)CN3CCN(c4cc5c(cc4F)c(=O)c(C(=O)O)cn5C4CC4)CC3)cc2)cc(OC)c1OC`, for which the growth is -25.8% (active).

`COc1ccc(-c2nc(-c3ccccc3)c(-c3ccccc3)n2C2CC2)cc1OC1CCCCC1`: the growth is 58.4%.

For `CCOC(=O)[C@H](CSSc1ncnc2cc[nH]c12)NC(=O)[C@@H](C)c1ccc2cc(OC)ccc2c1`, the growth is 25.4%.

As to `COC(=O)c1ccc2nc(-c3cc4ccccc4n3C)n(CCCCOc3cc4c(cc3OC)C(=O)N3CCC[C@H]3C=N4)c2c1`, the growth is -40.2% (active).

On to `COc1cc2c(cc1OC)C1(C)N(CC2)C(=O)OC1(C)C` (stereo unspecified), for which the growth is 114%.

Turning to `CN1CCN(c2ccc3cc(-c4nc5ccccc5[nH]4)c(=O)oc3c2)CC1`, the growth is 97.2%.

Turning to `Nc1c(C(=O)Nc2cccc(C(F)(F)F)c2)sc2nc3c(cc12)CCCCC3`, the growth is 3.45% (active).

As for `COC1=CC(c2ccc[nH]2)=N/C1=C\c1[nH]c(C)c(CCCn2cc(CCCCCCCCC[C@@H]3Cc4cc(O)ccc4C4CC[C@]5(C)[C@@H](O)CC[C@H]5C43)nn2)c1C` (stereo partly specified), the growth was 63.2%.

For `O=C(CN1CCN(c2cc3c(cc2F)c(=O)c(C(=O)O)cn3C2CC2)CC1)Nc1ccc(C(=O)/C=C/c2ccccc2)cc1`, the growth was 54.9%.

As for `Cc1cc(Cl)ccc1OC(C)C(=O)Nc1nnc(C2CC2)s1` (stereo unspecified), the growth is 110%.

For the compound `COc1ccc(/C(=N/O)c2cc(F)c(F)c(OC)c2F)cc1O`, the growth was -2.69% (active).

In the case of `COc1ccc(C(=O)c2cc(OC)c(OC)c(OC)c2)cc1/C=C/C(=O)c1ccc2c(c1)OCO2`, the growth is 1.03% (active).

Consider `CSc1ccccc1C#C/C=C\C#Cc1ccccc1N1CCCCC1=O`, for which the growth was 97.6%.

With `CCCCCCC[C@@H](O)CC(=O)N[C@H](CCCCN)C(=O)N[C@H](Cc1c[nH]c2ccccc12)C(=O)NC(CCCCN)C(=O)N[C@H](CC(C)C)C(=O)N[C@H](Cc1ccccc1)C(=O)N[C@H](CCCCN)C(=O)N[C@H](CCCCN)C(=O)N[C@H](CC(C)C)C(=O)N1CCCC1C(=O)N[C@H](CCCCN)C(=O)N[C@H](Cc1ccccc1)C(=O)N[C@H](CC(C)C)C(=O)N[C@H](Cc1c[nH]cn1)C(=O)N[C@H](CC(C)C)C(=O)N[C@H](C)C(=O)N[C@H](CCCCN)C(=O)N[C@H](CCCCN)C(=O)N[C@H](Cc1ccccc1)C(=O)O` (stereo partly specified), the growth is -41.3% (active).

For `Cc1ccc2c(c1)ncn2-c1ncnc2c1CC(C)c1ccccc1N2C` (stereo unspecified), the growth is 9.32% (active).

On to `CCOC(=O)c1cc(/C(=N\O)c2cc(OC)c(OC)c(OC)c2)n2c(C)cccc12`, for which the growth is 15.7%.

For `Nc1c(C(=O)Nc2cccc(C(F)(F)F)c2)sc2nc3c(cc12)CCCCCC3`, the growth is 0.0711% (active).

On to `Cc1ccc(Cn2c(-c3cccs3)nc3ccccc32)cc1`, for which the growth is 93.9%.

Turning to `CCC(=O)Oc1ccc2c(c1)CC[C@@H]1[C@@H]2CC[C@]2(C)C[C@H](OC(=O)CC)C[C@@H]12`, the growth was 68.8%.

In the case of `COc1ccc2c(c1)C(C)Cc1c(N(C)C)ncnc1N2C` (stereo unspecified), the growth is 10.3%.

Turning to `Cc1cc2c(C(C)C)c(O)c(O)c(C=NCCCCCCC(=O)O)c2c(O)c1-c1c(C)cc2c(C(C)C)c(O)c(O)c(C=NCCCCCCC(=O)O)c2c1O`, the growth is 25.8%.

For `COC(=O)CCCCCCN=Cc1c(O)c(O)c(C(C)C)c2cc(C)c(-c3c(C)cc4c(C(C)C)c(O)c(O)c(C=NCCCCCCC(=O)OC)c4c3O)c(O)c12`, the growth is 21.8%.

With `C=CCc1cc(Cl)cc2c(OC(C)=O)c(C(C)=O)c(-c3ccccc3)nc12`, the growth is 107%.

In the case of `CCN1C(=O)N[C@H]2[C@@H]3NC(=O)c4ccc(Cl)n4[C@@H]3C[C@]21O`, the growth was 2.22% (active).
